NS1 function inh: influenza NS1 inhibition. Potency, µM (series often up to 46.1 µM), inactives show at the highest dose activity, positive = more growth. 0.4% of 270,000 active; calls by dose curve; note: potency is the fitted concentration of half-maximal effect; actives are rising curves; nearly all actives have a fitted effect of over 50% in size
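Recovery from NS1-induced slow growth read by OD600 in budding yeast switched to galactose assay medium (pH 6.0, -URA) at 1:100 dilution. Compound 23 nl per well; the matching strain lacking NS1 serves as control.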
Shiga inhibitor: Shiga toxin inhibition; inhibition, % at 38.7 µM; Vero cells, Shiga toxin protein synthesis inhibition reporter; 9.2% of 290,000 active; in the data active = inhibition mostly above about 28%, no sharp cut-off; inactive = mostly below about 43%; note: 0% is about no effect
AmpC inh detg: inhibitors of E. coli AmpC beta-lactamase with detergent; AID 485294; Potency, µM (doses to about 114 µM), for inactives: at the highest dose activity change, negative = inhibition, hits mostly inhibitors; P00811; AmpC hydrolysis of nitrocefin, absorbance 480 nm, 0.01% Triton; 0.041% of 370,000 active;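 note: potency is the fitted concentration of half-maximal effect; 0% = no-compound wells and -100% = no-enzyme wells; nearly all actives have a fitted effect of over 25% in size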
Target sequence (P00811 whole entry, looked up): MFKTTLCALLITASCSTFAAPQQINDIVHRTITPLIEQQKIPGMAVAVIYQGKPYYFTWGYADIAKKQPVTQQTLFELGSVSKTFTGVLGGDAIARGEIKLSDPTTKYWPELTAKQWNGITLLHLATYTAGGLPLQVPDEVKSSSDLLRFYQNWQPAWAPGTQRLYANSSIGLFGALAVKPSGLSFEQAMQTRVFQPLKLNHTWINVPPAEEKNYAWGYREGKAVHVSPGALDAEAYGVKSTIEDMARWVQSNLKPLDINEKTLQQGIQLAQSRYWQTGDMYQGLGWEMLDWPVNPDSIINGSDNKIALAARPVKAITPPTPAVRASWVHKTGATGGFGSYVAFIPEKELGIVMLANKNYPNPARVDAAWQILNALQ
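AmpC (5.3 nM in the dispensed reagent) in 20 mM phosphate pH 7.0 with 0.01% (detergent screen) or 0.0001% Triton X-100 was preincubated with compounds for 15 min at room temperature. Nitrocefin was then added from an 800 uM solution, and hydrolysis was followed at 480 nm.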
Cycloheximide cs: counter-screen for Shiga toxin inhibitors: cycloheximide protein synthesis inhibition; max response, %; cell reporter, cycloheximide protein synthesis inhibition counterscreen; 12% of 300,000 active; in the data active = max response mostly above about 13%, no sharp cut-off; inactive = mostly below about 14%; note: read at 38.3 µM for the half of the compounds with a filed dose; 0% is about no effect
AmpC inh no detg: AmpC beta-lactamase inhibition without detergent. AmpC nitrocefin hydrolysis, absorbance 480 nm, 0.0001% Triton. 0.52% of 330,000 active. Potency, µM (titrated, usually from 57.1 µM), for the others: at the highest dose activity change, negative = inhibition, actives largely listed as inhibitors. AID 485341;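 note: potency is the fitted concentration of half-maximal effect; plate controls were no compound for no effect and no enzyme for full effect; nearly all actives have a fitted effect of over 20% in size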
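20 mM phosphate pH 7.0 + 0.01% (detergent screen) or 0.0001% Triton X-100; 5.3 nM AmpC reagent; cpd preinc 15 min RT; nitrocefin (800 uM stock) to start; A480 q20 s × 4 min; Activity was normalised to no-enzyme and no-compound control wells.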
The depositor's hits bear a star. The entries come from a sample that favours hits as a whole. Unless noted, calls come from the whole dose curve; as a rule, active = well fitted curve in the direction sought with a large enough effect; inconclusive = small, poorly fitted or top-dose-only effect, or another doubt; inactive = no such curve, though single readings can be large; an effect the other way counts as inactive or inconclusive.

`Clc1ccc(Nc2ncnc3c2cnn3-c2ccccc2)cc1` gave NS1 function inh -18%, Shiga inhibitor 58*, AmpC inh detg inconclusive, Cycloheximide cs 42* and AmpC inh no detg -40%.
Screening Cc1ccc(NC2(c3ccccc3)C(=O)c3ccccc3C2=O)cc1F returned AmpC inh detg 7%.
Cc1cc2c(s1)c1cnn(Cc3ccc(C(C)C)cc3)c(=O)c1n2C was read as Shiga inhibitor -3 and Cycloheximide cs -2.
Cc1cc(OCC(=O)Nc2ccc3oc(=O)ccc3c2)ccc1Cl was read as NS1 function inh 11%, Shiga inhibitor 3, AmpC inh detg -11%, Cycloheximide cs -8 and AmpC inh no detg -21%.
For CCc1ccc(-c2nn(Cc3ccccc3)cc2/C=C/C(=O)O)cc1 the results were NS1 function inh 12%, Shiga inhibitor 1, AmpC inh detg -1%, Cycloheximide cs -3 and AmpC inh no detg -20%.
CN(CCC#N)C(=O)COC(=O)c1ccccc1C(=O)c1ccc(Cl)c([N+](=O)[O-])c1 was read as Shiga inhibitor -3, AmpC inh detg 8%, Cycloheximide cs 15 and AmpC inh no detg 41%.
`Cc1c(-c2nsc(NC(=O)c3ccc(Cl)cc3)n2)nnn1-c1ccc(C(C)C)cc1` gave AmpC inh detg -7%.
For CCOc1ccc(Nc2nc(N)c([N+](=O)[O-])c(NCc3ccccc3)n2)cc1 the results were NS1 function inh -4%, Shiga inhibitor 34, AmpC inh detg 1%, Cycloheximide cs 19* and AmpC inh no detg -26%.
Cc1c(Cl)cccc1NC(=O)CSc1nc(=O)[nH]c2c1CCC2 was read as AmpC inh detg 1%.
`CCOC(=O)c1cnc2ccc(C(=O)OC)cc2c1Nc1ccc(OCc2ccccc2Cl)cc1` gave AmpC inh detg 2%.
Cc1csc(NC(=O)c2cnc3ccccc3n2)n1 was read as NS1 function inh 3%, Shiga inhibitor 22, AmpC inh detg inconclusive, Cycloheximide cs 8.4* and AmpC inh no detg -8%.
`CC1CCCC(C)N1C(=O)COC(=O)CNC(=O)c1ccccc1` (stereo unspecified) gave AmpC inh detg -16% and AmpC inh no detg -8%.
`CC1CC(C)CN(CCCNC(=O)C2CCCN(S(=O)(=O)N3CC(C)CC(C)C3)C2)C1` (stereo unspecified) gave NS1 function inh -63%, Shiga inhibitor -10, AmpC inh detg inconclusive, Cycloheximide cs 9 and AmpC inh no detg -7%.
COc1ccc(NC(=O)Nc2ccc3c(c2)CCC3)cc1 was read as NS1 function inh 0%, Shiga inhibitor 36*, AmpC inh detg 0%, Cycloheximide cs 27* and AmpC inh no detg -6%.
`CCCOc1ccc(Cc2nc(N)nc(N)n2)cc1` gave NS1 function inh 0%, Shiga inhibitor 9, AmpC inh detg inconclusive, Cycloheximide cs -2 and AmpC inh no detg -9%.
O=C(CSc1nnc(-c2ccccc2F)o1)N1CCc2ccccc21 was read as AmpC inh detg 17%.
For CCOc1ccccc1NC(=O)Nc1ccc2c(c1)OCO2 the results were NS1 function inh -24%, Shiga inhibitor 38*, AmpC inh detg -7%, Cycloheximide cs 37* and AmpC inh no detg -43%.
`CC(=O)c1ccc(NC(=O)Cn2nc(C(F)(F)F)c3c2CCC3)cc1` gave AmpC inh detg 22%.
For CC(C)OC(=O)c1ccc(COC(=O)c2cnccn2)cc1 the results were NS1 function inh -4%, Shiga inhibitor 49, AmpC inh detg -1%, Cycloheximide cs 6 and AmpC inh no detg 14%.
Screening O=C(Nc1ccc(-c2csc(Nc3ccccc3)n2)cc1)c1cccc(C(F)(F)F)c1 returned NS1 function inh 16%, Shiga inhibitor 32, AmpC inh detg 2%, Cycloheximide cs 2 and AmpC inh no detg 3.5µM*.
`Nn1c(SCc2cccc(Br)c2)nnc1-c1cccnc1` gave NS1 function inh 2%, Shiga inhibitor 17, AmpC inh detg inconclusive, Cycloheximide cs -2 and AmpC inh no detg -7%.
Screening c1coc(CNc2nc3ccccc3s2)c1 returned NS1 function inh 1%, Shiga inhibitor 80*, AmpC inh detg 1%, Cycloheximide cs 51* and AmpC inh no detg -24%.
N#Cc1c2ccccc2nc2ccccc12 was read as NS1 function inh -8%, Shiga inhibitor -2, AmpC inh detg 5%, Cycloheximide cs 2 and AmpC inh no detg -20%.
`COC(=O)c1cnc(SCc2ccc(Cl)cc2)n1C` gave Shiga inhibitor 65*, AmpC inh detg 8%, Cycloheximide cs 47* and AmpC inh no detg -2%.
Screening COC(=O)c1cc2sccc2n1CC(=O)Nc1ccc(OC)c(OC)c1 returned AmpC inh detg -2%.
For COC(=O)N/N=C/c1ccc(-c2ccc(C)c(Cl)c2)o1 the results were NS1 function inh -10%, Shiga inhibitor 38, AmpC inh detg -6%, Cycloheximide cs 16* and AmpC inh no detg -4%.
Screening Cc1ccc(Nc2nc(N)c([N+](=O)[O-])c(NCc3ccco3)n2)cc1C returned NS1 function inh 9%, Shiga inhibitor 54*, AmpC inh detg 0%, Cycloheximide cs 67* and AmpC inh no detg -31%.
For CCOC(=O)c1cn[nH]c1C(F)(F)F the results were NS1 function inh 4%, Shiga inhibitor -1, AmpC inh detg -10%, Cycloheximide cs 1 and AmpC inh no detg -12%.
Cc1cc(C)n2nc(SCCOc3ccccc3)nc2n1 was read as NS1 function inh -7%, Shiga inhibitor 75, AmpC inh detg -7%, Cycloheximide cs 11* and AmpC inh no detg 15%.
`O=C(NCc1ccccc1)c1cccc(COc2ccccc2Cl)c1` gave NS1 function inh -9%, Shiga inhibitor 120*, AmpC inh detg 8%, Cycloheximide cs 61* and AmpC inh no detg -49%.
Screening O=[N+]([O-])c1cccc(C(=Nc2cccc(Cl)c2)NO)c1 returned NS1 function inh -7%, Shiga inhibitor -6, AmpC inh detg 2%, Cycloheximide cs -3 and AmpC inh no detg -28%.
